Sampled rows, rich in hits. Any-hit rate of the full collection: about 12%.
BAZ2B block: blocks human BAZ2B; actives 4.4% (n = 360,000); Q9UIF8; AlphaScreen BAZ2B-H3K14Ac peptide displacement; Potency, µM (series often up to 114 µM), inactives show at the highest dose activity change, negative = inhibition, most hits filed as inhibitors; AID 504333; further: potency means the concentration at half of the fitted maximal effect; on the % scale 0 is the no-effect control and ±100 the full control effect; nearly all actives have a fitted effect of over 60% in size
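Multi-concentration screen (max 110 uM) measuring displacement of acetylated histone H3 peptide from BAZ2B by AlphaScreen, using 50 nM protein, 50 nM peptide and 10 ug/mL streptavidin donor plus Ni-chelate acceptor beads.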
PI5P4K alpha inh: inhibitors of human PI5P4K alpha; P48426; PI5P4Kalpha enzyme, ADP-Glo luminescence, 60 min; stronger effect = lower value; max response, %; actives 1.2% (n = 330,000); AID 652105; active means max response of -50% or lower; inconclusive means between -30% and -50%; inactive means -30% or higher; further: value at the top dose of about 77 µM; on the % scale 0 is the no-effect control and ±100 the full control effect
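Luminescence from ADP-Glo served as readout of PI5P4Kalpha activity in a qHTS format. Reaction: enzyme, substrate, compound, ATP at 5 microM final, 60 min at RT.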
HP1b chromo inh: inhibitors of HP1-beta chromodomain binding to methylated histone tails; AlphaScreen HP1-beta / biotin-H3K9me3 peptide binding; Potency, µM (titrated, usually from 114 µM), for inactives: top-dose activity change, negative = inhibition, most hits filed as inhibitors; actives 0.56% (n = 390,000); AID 540317; further: potency means the concentration at half of the fitted maximal effect; nearly all actives have a fitted effect of over 70% in size
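AlphaScreen: HP1-beta (50 nM) preformed 30 min with biotin-H3(1-18)K9me3 peptide (50 nM) in PBS pH 7.4, 0.01% Tween-20. Compound added for 30 min at RT, then streptavidin donor/nickel chelate acceptor beads (10 ug/mL) for 30 min.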
JMJD2A Tudor: inhibitors of human JMJD2A Tudor domain. actives 4.4% (n = 390,000). AlphaScreen JMJD2A-Tudor / H3K4me3 peptide binding. Potency, µM (doses to about 114 µM), without a hit: top-dose activity change, negative = inhibition, actives largely listed as inhibitors; further: potency means the concentration at half of the fitted maximal effect; on the % scale 0 is the no-effect control and ±100 the full control effect; nearly all actives have a fitted effect of over 50% in size
PLK1 PBD inh: blocks phosphopeptide binding to human PLK1 polo-box domain; AID 720504; Plk1 PBD binding of FITC phosphopeptide, fluorescence polarization; actives 2.8% (n = 360,000); Potency, µM, inactives show max response, negative = inhibition, most hits filed as inhibitors; further: potency means the concentration at half of the fitted maximal effect; series mostly up to about 57 µM; on the % scale 0 is the no-effect control and ±100 the full control effect; nearly all actives have a fitted effect of over 65% in size
G9a inh: inhibitors of human histone lysine methyltransferase G9a | Q96KQ7 | G9a H3K9 monomethylation, AlphaScreen, 2 h | Potency, µM (top dose mostly 102 µM), without a hit: at the highest dose activity, negative = inhibition, usual class: inhibitors | actives 8.8% (n = 350,000); further: potency means the concentration at half of the fitted maximal effect; on the % scale 0 is the no-effect control and ±100 the full control effect; nearly all actives have a fitted effect of over 75% in size
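Quantitative HTS format: methyltransferase activity on a biotin-tagged H3K9 peptide is measured by AlphaScreen, using a rabbit anti-monomethyl-H3K9 antibody with streptavidin donor and anti-IgG acceptor beads. Final levels are 20 nM enzyme, 500 nM peptide, 20 uM SAM; 2 h RT.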
Active calls of the source: *; ? = inconclusive; . = no result shown; [ ] = another dose, or the depositor's remark. Unless noted, the call rests on the fitted dose curve; in most records, active means well fitted curve in the direction sought with a large enough effect; inconclusive means small, poorly fitted or top-dose-only effect, or another doubt; inactive means no such curve, though single readings can be large; an effect the other way counts as inactive or inconclusive.

SMILES	BAZ2B block	PI5P4K alpha inh	HP1b chromo inh	JMJD2A Tudor	PLK1 PBD inh	G9a inh
Cc1cc(C)cc(NC(=S)Nc2cccc3cnccc23)c1	?	0	?	-31%	?	18µM*
COc1ccc(OCCOC(=O)c2nc3nccc(C)n3n2)cc1	-3%	-1	33%	9%	-3%	14%
CCc1ccc(N2C(=O)CC(N(CC3CCCO3)C(=O)/C=C/C(=O)O)C2=O)cc1 (configuration not stated)	-4%	0	20%	-34%	-15%	89µM*
COc1cccc2cc(-c3cn4cccc(C)c4n3)c(=O)oc12	.	.	5%	-10%	-6%	.
Nn1c(Nc2ccccc2)nc2sc3c(c2c1=O)CCC3	?	-13	-6%	-34%	-12%	4%[12.7 µM]
CCCCC[C@H]1CN(CCc2ccccc2)C(=O)[C@@H]1CC(=O)NCc1ccc(OC)cc1	12%	1	53%	-15%	4%	45µM*
O=C(Nc1ccc(F)c(Cl)c1)c1cc(S(=O)(=O)N2CCCc3ccccc32)ccc1F	12%	.	51%	-10%	.	29%[59 µM]
Cc1ccccc1NC(=O)COC(=O)Cc1ccsc1	-14%	-2	-6%	-14%	27µM*	6%
NC(=O)c1c(NC(=O)CCCC(=O)O)sc2c1CCCCCC2	2%	-18	?	-31%[57.1 µM]	27µM*	50µM*
COC(=O)[C@]12CCCCC=C1N(CCc1ccc(OC)c(OC)c1)C(=O)[C@H](CC(=O)N1CCCCC1)C2	.	5	.	.	-4%	.
O=C(CN1CCC(C(=O)c2ccc3c(c2)OCCO3)CC1)Nc1ccccc1F	-6%	1	39%	0%	-3%	5%
CCC1CCC/C1=N\NC(=O)c1ccoc1C (configuration not stated)	-29%	-7	20%	-1%	2%	-1%[0.501 µM]
CCCCN=C1NN=C(c2cc3ccccc3o2)CS1	-39%	-18	?	?	-17%	?
Cc1cccc(-c2nsc(SCC(=O)NCc3ccc4c(c3)OCO4)n2)c1	5%	7	39%	-3%[57.1 µM]	-8%	-8%
CCNc1ncc2nc(CCc3ccccc3)c(=O)n(CCC#N)c2n1	.	.	.	.	.	-1%[0.501 µM]
Cc1[nH]nc2c1C(c1ccc(O)cc1)C1=C(CC(C)(C)CC1=O)N2 (configuration not stated)	-6%	-13	21%	-3%	-14%	7%
O=C(c1ccccc1)c1ccc(OCC(O)CNC2CCCc3ccccc32)cc1 (configuration not stated)	50µM*	22	?	10µM*	3%	10µM*
C#CCOCCOCCOCCNc1nc(N2CCN(C(=O)[C@H]([C@@H](C)CC)n3cc(CCC(=O)O)nn3)CC2)nc(N2CCN(C(=O)[C@H](CCCCN)n3cc(CC(C)O)nn3)CC2)n1 (some centres not stated)	.	-70*	31%	?	-21%	.
Cc1[nH]c(N=Nc2ccccc2)nc1N=Nc1ccccc1	6.3µM*	-12	?	7.9µM*	-1%	7.9µM*
Cc1ccc(NCC(=O)N/N=C/c2ccncc2)cc1	-37%	-7	23%	-5%[57.1 µM]	-11%	4%
O=C(NNS(=O)(=O)c1ccc2ccccc2c1)c1cccnc1	0%	-5	10%	7.9µM*	0%	-16%[59 µM]
Cc1nnc(NC(=O)C2CCN(C(=O)c3ccsc3)CC2)s1	.	.	53%	3%	.	.
Cc1ccc(C)n1-c1nc(=S)[nH][nH]1	?	.	16µM*	3.2µM*	24µM*	1.3µM*
CCOc1cc(S(=O)(=O)n2ccnc2)ccc1Br	-29%	-1	9%	-8%	-8%	?
CC(O)CNCCCOc1cccc(Oc2ccccc2)c1 (configuration not stated)	28µM*	-3	15%	22µM*	-8%	.
SMILES	BAZ2B block	PI5P4K alpha inh	HP1b chromo inh	JMJD2A Tudor	PLK1 PBD inh	G9a inh
CCNC(=O)CN(c1ccc(F)cc1)S(=O)(=O)c1ccc2c(c1)OCCO2	4%	4	21%	-3%	-15%	3%
COc1ccc(Cl)cc1-c1nc(SCC(=O)NC2CCCC2)n[nH]1	.	2	27%	-24%	-7%	.
N#CC1=CN(Cc2ccccc2)C=C(/C=N/Nc2ccccc2)C1	-35%	-28	1%	?	-12%	3.5µM*
CCN(CC)c1ccc(C(=O)OCC(=O)N2CCN(c3ccccc3)CC2)cc1	-37%	-3	12%	4.5µM*	-2%	-40%
CC(=O)c1cc(-c2ccccc2)n(CC(=O)NCc2ccccc2C)c1C	-1%	.	29%	0%	.	-8%[59 µM]
O=C(N/N=C\c1ccc(CN(Cc2ccc(Cl)cc2)S(=O)(=O)c2ccccc2)o1)C(=O)Nc1ccc(F)cc1	0%	-16	-13%	-26%[11.4 µM]	27µM*	?
O=C(CCOc1ccccc1)N(Cc1cccnc1)c1nc2c(Cl)cccc2s1	-9%	.	21%	-23%	.	?
CC(C)Oc1ccc(S(=O)(=O)N2CCCCC2)cc1NC(=O)CC1OC(=O)c2ccccc21 (configuration not stated)	9%	-3	-1%	-15%	-10%	-7%[0.501 µM]
COc1cc(/C=N/NC(=O)c2nc3ccccn3c2C)cc(OC)c1O	-24%	-5	25%	-11%	-5%	16µM*
CCOC(=O)C1CCN(C(=O)/C=C/c2cccs2)CC1	-8%	8	?	-1%	-16%	-31%
O=C(CN1CCCCCC1)N/N=C/c1ccc(Cl)c(Cl)c1	50µM*	-6	-24%	8.9µM*	0%	13µM*
COc1ccccc1Nc1c2c(nc3ccc(NC(=O)c4cccc(OC)c4OC)cc13)CCCC2	-37%	.	16%	?	.	?
O=C(c1ccco1)[C@@H]1[C@@H]2C(=O)N(c3ccc(F)cc3)C(=O)[C@@H]2C2c3ccccc3C=CN21 (some centres not stated)	?	.	.	.	.	3.2µM*
CCn1c(SCC(=O)NC(C)(C)C)nnc1-c1ccccn1	?	12	29%	-1%	-7%	56µM*
CCc1ccccc1N(CC(=O)N1CCN(c2ccc(F)cc2)CC1)S(C)(=O)=O	-10%	.	20%	?	-2%	79µM*
O=C1C=C(Nc2cccc3cccnc23)c2ccccc2C1=O	56µM*	-10	?	56µM*	-11%	35µM*
CCCCNC(=S)NNC(=O)c1c(C)nc2ccccn12	-13%	-2	22%	-10%	-15%	?

Compound activity from PubChem.
